Assay results: PubChem BioAssay
Calls of active or inactive are those of the source.

Legend:
[1] = system: Plasmodium falciparum Sir2 (PF13_0152, Sir2A); assay: pfSir2 binders on small-molecule microarrays, primary screen, biochemical, small-molecule microarray, 635 nm fluorescence (AID 1098); settings: small-molecule microarray binding, fluorescence 635 nm; higher = more signal;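 further: score merges spot fluorescence intensity with its signal-to-noise ratio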
[2] = small-molecule microarray binders of probe aDKK1, primary screen, biochemical, biotinylated probe, 635/667 nm fluorescence (AID 1099); settings: higher = more signal;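 further: score merges 667nm spot fluorescence with signal to noise across triplicate slides; reference of the scale not given here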
[3] = small-molecule microarray binders of probe aCHRDL2, primary screen, biochemical, biotinylated probe, 635/667 nm fluorescence (AID 1100); settings: higher = more signal
[4] = splicing luciferase reporter signal modulators, primary screen, spliceosome inhibition project, cell-based, HEK293, splice +/- reporter (AID 1101); settings: luminescence, 24 h, higher = more signal, called active from +8 up or from −8 down;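 further: HEK293 cells carrying a splicing-competent luciferase reporter gene; test concentration not given here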
[5] = target: Fibroblast growth factor 10 (Homo sapiens) (UniProt O15520); assay: FGF10 binders on small-molecule microarrays, primary screen, biochemical, small-molecule microarray, 635 nm fluorescence (AID 1102); settings: FGF10 binding, fluorescence 635 nm, higher = more signal
[6] = system: glycogen synthase kinase-3 (GSK3A per assay name; protocol says GSK3B); assay: GSK3 binders on small-molecule microarrays, primary screen, biochemical, small-molecule microarray, 635 nm fluorescence, GSK3A (AID 1103); settings: small-molecule microarray binding, fluorescence 635 nm; higher = more signal; further: the record names both GSK3A and GSK3B
[7] = target: Epidermal growth factor receptor (Homo sapiens) (UniProt P00533); assay: EGFR binders on small-molecule microarrays, primary screen, biochemical, small-molecule microarray, 635 nm fluorescence (AID 1104); settings: EGFR binding, higher = more signal;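 further: score merges 667 nm emission intensity with spot signal to noise over triplicate slides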
[8] = target: Follistatin-related protein 3 (Homo sapiens) (UniProt O95633); assay: FSTL3 binders on small-molecule microarrays, primary screen, biochemical, small-molecule microarray, 635 nm fluorescence (AID 1105); settings: FSTL3 binding, higher = more signal;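 further: score merges emission near 667 nm and signal to noise per printed spot across three slides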
[9] = target: Dickkopf-related protein 1 (Homo sapiens) (UniProt O94907); assay: DKK1 binders on small-molecule microarrays, primary screen, biochemical, small-molecule microarray, 635 nm fluorescence scan (AID 1106); settings: DKK1 binding, higher = more signal;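 further: score merges emission near 667 nm with signal to noise over three replicate slides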
[10] = system: Inhibin beta A chain (activin A); assay: INHBA (activin A) binders on microarrays, primary screen, biochemical, small-molecule microarray, 635 nm fluorescence scan (AID 1107); settings: small-molecule microarray binding, higher = more signal;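 further: mouse activin A protein probed at 4.33 µg/mL on printed slides; score merges bound-protein fluorescence near 667 nm with spot signal-to-noise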

Sequence of Fibroblast growth factor 10 (Homo sapiens) (O15520 whole entry, looked up): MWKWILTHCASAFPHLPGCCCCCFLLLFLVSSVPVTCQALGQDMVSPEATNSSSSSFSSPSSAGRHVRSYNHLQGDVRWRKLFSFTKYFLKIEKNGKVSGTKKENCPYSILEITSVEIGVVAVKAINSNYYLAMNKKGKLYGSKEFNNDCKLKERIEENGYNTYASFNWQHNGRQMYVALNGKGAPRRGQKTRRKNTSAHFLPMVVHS
Sequence of Follistatin-related protein 3 (Homo sapiens) (O95633 whole entry, looked up): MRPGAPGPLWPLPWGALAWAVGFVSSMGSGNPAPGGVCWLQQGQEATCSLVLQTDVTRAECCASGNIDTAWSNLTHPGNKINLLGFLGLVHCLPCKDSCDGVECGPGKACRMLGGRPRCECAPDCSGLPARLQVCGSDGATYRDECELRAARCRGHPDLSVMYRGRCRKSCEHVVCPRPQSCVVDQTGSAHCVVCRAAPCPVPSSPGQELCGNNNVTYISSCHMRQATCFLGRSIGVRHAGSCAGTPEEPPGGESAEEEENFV
Sequence of Dickkopf-related protein 1 (Homo sapiens) (O94907 whole entry, looked up): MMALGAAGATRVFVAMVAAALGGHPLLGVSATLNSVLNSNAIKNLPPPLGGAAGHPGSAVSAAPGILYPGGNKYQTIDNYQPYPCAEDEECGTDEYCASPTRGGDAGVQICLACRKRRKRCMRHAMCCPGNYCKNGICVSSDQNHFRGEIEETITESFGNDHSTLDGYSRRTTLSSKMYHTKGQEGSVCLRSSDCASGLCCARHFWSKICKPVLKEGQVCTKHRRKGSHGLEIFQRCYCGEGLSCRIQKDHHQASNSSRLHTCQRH
Sequence of Epidermal growth factor receptor (Homo sapiens) (P00533 whole entry, looked up): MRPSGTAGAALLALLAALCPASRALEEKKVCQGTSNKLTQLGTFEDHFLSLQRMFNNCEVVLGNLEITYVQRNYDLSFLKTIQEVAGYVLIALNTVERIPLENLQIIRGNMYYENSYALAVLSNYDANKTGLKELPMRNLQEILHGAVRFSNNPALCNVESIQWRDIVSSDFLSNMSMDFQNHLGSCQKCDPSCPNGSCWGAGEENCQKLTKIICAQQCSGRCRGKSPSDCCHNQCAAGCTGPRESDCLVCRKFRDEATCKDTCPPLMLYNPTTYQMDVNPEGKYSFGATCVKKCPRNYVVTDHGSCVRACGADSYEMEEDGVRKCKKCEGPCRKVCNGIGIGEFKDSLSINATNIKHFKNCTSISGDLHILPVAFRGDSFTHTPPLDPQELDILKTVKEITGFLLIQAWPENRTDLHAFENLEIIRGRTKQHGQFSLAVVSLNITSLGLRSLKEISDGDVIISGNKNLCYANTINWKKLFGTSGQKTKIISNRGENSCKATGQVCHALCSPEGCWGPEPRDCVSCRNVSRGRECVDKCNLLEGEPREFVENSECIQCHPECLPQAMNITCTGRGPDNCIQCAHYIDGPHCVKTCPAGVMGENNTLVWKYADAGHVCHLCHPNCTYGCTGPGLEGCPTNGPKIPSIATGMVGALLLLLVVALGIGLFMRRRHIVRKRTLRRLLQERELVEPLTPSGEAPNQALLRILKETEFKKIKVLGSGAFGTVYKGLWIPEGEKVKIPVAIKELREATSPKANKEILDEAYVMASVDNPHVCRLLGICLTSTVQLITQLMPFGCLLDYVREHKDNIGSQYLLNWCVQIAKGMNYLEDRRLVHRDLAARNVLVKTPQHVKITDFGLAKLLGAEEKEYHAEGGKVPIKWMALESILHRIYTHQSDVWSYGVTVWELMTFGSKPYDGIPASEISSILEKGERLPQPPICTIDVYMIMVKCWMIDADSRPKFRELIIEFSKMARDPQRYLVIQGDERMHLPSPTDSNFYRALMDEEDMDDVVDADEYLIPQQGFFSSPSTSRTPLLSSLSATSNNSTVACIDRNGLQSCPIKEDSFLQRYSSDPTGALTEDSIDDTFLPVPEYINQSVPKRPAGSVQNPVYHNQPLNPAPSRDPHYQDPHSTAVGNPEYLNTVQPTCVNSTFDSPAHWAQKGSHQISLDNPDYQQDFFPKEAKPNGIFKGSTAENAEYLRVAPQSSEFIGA

Row | SMILES | composite z-score [1] | composite z-score [2] | composite z-score [3] | z-score [4] | composite z-score [5] | composite z-score [6] | composite z-score [7] | composite z-score [8] | composite z-score [9] | composite z-score [10]
1 | [N-]=[N+]=Nc1ccccc1C[C@]1(C(=O)NCc2ccccc2)N=C(c2ccc(OCCCO)cc2)O[C@H]1c1ccccc1 | 1.13 | 0.966 | 1.01 | 0.843 (inactive) | 1.09 | -0.235 | -0.269 | 0.461 | -0.684 | 0.784
2 | COc1cc(CO)cc(I)c1O[C@H]1C=C(C(=O)NCCO)C[C@@H](NCc2ccccc2F)[C@@H]1O | 0.947 | -0.28 | -0.18 | -0.977 (inactive) | 1.06 | 0.417 | 0.152 | 0.638 | 0.239 | 0.0253
3 | COc1ccc(C(O)C2C=CC3C(=O)N(c4ccccc4)C(=O)C3N2Nc2ccc(C#N)cc2)c2ccccc12 (stereo not given) | 1.2 | 0.585 | 0.917 | 1.8 (inactive) | 0.581 | 0.811 | -0.0239 | 0.733 | 0.138 | 0.675
4 | [N-]=[N+]=Nc1ccccc1[C@@H]1OC(c2ccc(OCCCO)cc2)=N[C@]1(CCS(=O)(=O)c1ccccc1)C(=O)NCCN1CCOCC1 | 1.25 | 1.1 | 1.2 | -0.582 (inactive) | 0.832 | 1.29 | 0.652 | 0.374 | -0.0291 | 1.28
5 | C=C[C@H](COC(C)=O)NS(=O)(=O)c1ccc(Br)cc1 | 0.786 | -0.247 | -0.272 | 0.485 (inactive) | -0.28 | -0.384 | 0.141 | 0.128 | 0.516 | 0.294
6 | O=C1c2ccccc2[C@@]2(Cc3ccccc3N(C3CC3)C2=O)[C@H](c2ccc(CO)cc2)N1C1CCCCC1 | -1.5 | 0.16 | 0.615 | -0.402 (inactive) | -0.364 | -0.492 | -0.412 | -0.558 | -0.526 | 0.5
7 | NCCCCCCNC(=O)[C@@H]1C[C@@H]2C(=O)N3CCC[C@H]3C(=O)N2[C@@H]1c1ccc(O)cc1 | 1.27 | 0.0265 | 0.0978 | 0.364 (inactive) | 1.01 | 1.3 | 0.235 | 0.318 | 1.02 | 0.123
8 | O=c1cccc(-c2ccc(C(F)(F)F)cc2)o1 | -0.426 | -0.0458 | 0.239 | 0.0423 (inactive) | -0.46 | -0.762 | -0.215 | -0.936 | -0.572 | 0.339
9 | CCCC=C(CCC)[C@@H](NP(=O)(c1ccccc1)c1ccccc1)c1ccc(C(F)(F)F)cc1 | -1.78 | 0.578 | 0.333 | -0.139 (inactive) | 0.0142 | 0.734 | -0.0267 | -0.354 | -0.15 | 0.589
10 | CCOC(=O)C1=CC[C@@H](c2ccccc2C(F)(F)F)N(S(=O)(=O)c2ccc(C)cc2)C1 | 1.23 | 1.27 | 1.18 | -2.27 (inactive) | 1.18 | 0.914 | 0.29 | 1.12 | -0.144 | 0.685
11 | C[C@]1(C(=O)NC2CC2)c2ccccc2C(=O)N(Cc2ccc(OC(F)(F)F)cc2)[C@H]1c1ccc(CO)cc1 | -0.419 | -0.0414 | 0.755 | 0.765 (inactive) | -0.326 | -0.0882 | -0.617 | -0.409 | -0.758 | 0.781
12 | COCCCNC(=O)[C@@H]1c2ccccc2C(=O)N(Cc2ccccc2C(F)(F)F)[C@H]1c1ccc(CO)cc1 | 1.58 | 0.484 | 0.879 | 0.354 (inactive) | -0.0537 | 0.575 | -0.222 | -0.582 | -0.595 | 0.923
13 | C[N+](C)(C)CCCC[C@@H]1NC(=O)[C@@H]2C[C@H](C(=O)O)[C@H](c3ccc(O)cc3)N2C1=O | -0.72 | 0.0476 | 0.937 | 0.116 (inactive) | -1.57 | -1.32 | -1.04 | 0.0994 | -0.0081 | 0.614
14 | CC(C)C(=C=CC[C@H](O)c1ccc(OCCO)cc1)C[C@H](O)c1cc(Cl)cc(Cl)c1O | 0.631 | -0.0017 | -0.249 | -0.492 (inactive) | 0.893 | 0.741 | 0.122 | 0.699 | -0.0061 | 0.707
15 | CCOC(=O)C[C@H]1[C@H](OC(=O)Cc2ccc3c(c2)OCO3)[C@@H](NC(=O)C2CCCCC2)c2cc(OCCCO)ccc2N1C(=O)c1ccc2ccccc2n1 | 0.774 | 0.034 | -0.529 | -1.49 (inactive) | 1.47 | 0.72 | 0.713 | 1.18 | 1.65 | 0.0341
16 | O=C(O)[C@H](Cc1ccccc1)n1cc(-c2ccccn2)nn1 | -0.0726 | -0.22 | -0.323 | -0.27 (inactive) | 0.3 | 0.507 | 0.211 | 0.333 | 0.227 | 0.325
17 | CC(C)NC(=O)[C@@]1(C)c2ccccc2C(=O)N(C(C)C)[C@H]1c1ccc(CO)cc1 | 1.58 | -0.123 | 0.925 | 0.0862 (inactive) | -1.09 | -0.643 | -1.68 | -0.673 | -1.81 | -1.53

Row | SMILES | composite z-score [1] | composite z-score [2] | composite z-score [3] | z-score [4] | composite z-score [5] | composite z-score [6] | composite z-score [7] | composite z-score [8] | composite z-score [9] | composite z-score [10]
18 | CC=CC(O)C1C=CC2C(=O)N(C)C(=O)C2N1N1CCCCC1 (stereo not given) | 1.11 | 0.123 | 0.452 | 0.661 (inactive) | 0.888 | 1.23 | 0.519 | 1.26 | 0.22 | 0.898
19 | COCCCNC(=O)[C@]1(Cc2ccccc2CN=[N+]=[N-])N=C(c2ccc(OCCCO)cc2)O[C@@H]1c1ccccc1 | 0.465 | 0.383 | 0.775 | -0.697 (inactive) | 0.573 | 0.778 | -0.251 | 0.317 | -0.817 | 0.493
20 | CC(C)CN1C(=O)[C@@]2(c3ccc([N+](=O)[O-])cc3)CC(=O)N(CC34CC5CC(CC(C5)C3)C4)[C@@H]2c2ccc(CO)cc21 | 0.984 | 0.185 | 0.807 | -0.668 (inactive) | -1.02 | -0.853 | -1.72 | -1.09 | -1.48 | 0.2
21 | CCOC(=O)[C@H]1C/C=C/C[C@H](C(=O)OCC)C(=O)O[C@H]2[C@@H](OC)O[C@H](CO)[C@@H](OC(=O)CCc3ccccc3)[C@@H]2OC1=O | 0.254 | -0.41 | 0.128 | -0.389 (inactive) | -0.785 | -1.46 | -0.741 | -1.53 | -0.315 | 0.334
22 | O=C1O[C@@H](c2ccccc2)[C@@H](c2ccccc2)N2[C@@H](c3ccc(O)cc3)[C@]3(C(=O)Nc4ccccc43)[C@@H](C(=O)Nc3nc4ccccc4s3)[C@H]12 | 1.38 | -0.111 | 0.02 | 0.641 (inactive) | 0.488 | 0.878 | -0.104 | 0.415 | 0.065 | 0.3
23 | CO[C@H]1O[C@H](CO)[C@@H](OC(=O)Nc2ccccc2-c2ccccc2)[C@H](OC(=O)Nc2ccc3c(c2)OCO3)[C@@H]1OC(=O)Nc1ccc2c(c1)OCO2 | 1.32 | 0.198 | 0.679 | -1.14 (inactive) | 1.05 | 1.34 | 0.0757 | 1.44 | 0.279 | 0.691
24 | COCCOC(=O)N1C(=O)[C@@]2(c3cc(C#CC4=CCCCC4)ccc31)[C@H](C(=O)N1CCN(c3ncccn3)CC1)[C@H]1C(=O)O[C@H](c3ccccc3)[C@H](c3ccccc3)N1[C@@H]2c1ccc(O)cc1 | 0.827 | 0.646 | 0.509 | 0.345 (inactive) | 0.664 | 1.27 | 0.466 | 1.14 | 0.496 | 0.275
25 | O=C1NC(=O)C2C1C=CC(C(O)c1ccc(Br)cc1)N2Nc1ccccn1 (stereo not given) | 0.246 | 0.71 | 0.662 | -0.141 (inactive) | 0.557 | 0.389 | 0.12 | 0.28 | 1.27 | 1.37
26 | COC(=O)C[C@H]1O[C@]2(C(=O)N(C)c3ccccc32)[C@@H](C)[C@@H]1[Si](C)(C)c1ccc(C)cc1 | 0.486 | -0.276 | -0.203 | -0.283 (inactive) | 0.749 | 0.96 | 0.41 | 0.958 | 0.501 | 0.0223
27 | COc1ccc(NN2C(C(O)c3ccco3)C=CC3C(=O)N(C4CCCCC4)C(=O)C32)cc1 (stereo not given) | 1.39 | 0.456 | 0.689 | 0.157 (inactive) | 1.35 | 1.32 | 0.423 | 1.49 | 0.0006 | 0.725
28 | C=C(/C(=C/C[C@@H](OC(=O)c1ccncc1)c1ccc(OCCO)cc1)c1cc(C(=O)OC)ccc1OC)C(C)C | 0.596 | -0.354 | -0.338 | -0.432 (inactive) | 0.426 | 0.284 | 0.325 | 0.609 | -0.0107 | 0.309
29 | [N-]=[N+]=Nc1ccccc1[C@H]1OC(c2ccc(OCCCO)cc2)=N[C@@]1(CCS(=O)(=O)c1ccccc1)C(=O)N1CCCCC1 | 1.37 | 1.27 | 1.27 | -1.21 (inactive) | 0.354 | 0.797 | 0.0374 | 0.801 | -0.44 | 1.38
30 | COC(=O)C1(Cc2ccccc2)C=C2C(=C(C(C)C)C(=O)C2C)CN1 (stereo not given) | -1.21 | 1.34 | 1.36 | 1.62 (inactive) | -0.713 | -1.51 | -0.449 | -0.482 | -1.41 | 1.35
31 | CCOC(=CC(=O)OC)CC(O)c1cccc(Cl)c1 (stereo not given) | 0.971 | -0.132 | 0.445 | -1.02 (inactive) | -0.617 | 0.982 | -0.779 | -0.151 | -1.3 | -0.297
32 | CC(C)c1ccc(NN2C(C(O)c3ccco3)C=CC3C(=O)N(c4ccccc4)C(=O)C32)cc1 (stereo not given) | 1.02 | 0.978 | 1.09 | 0.165 (inactive) | 0.783 | 1.3 | 0.0401 | 1.22 | 0.191 | 1.14
33 | CC(C)(C)OC(=O)CC[C@]1(C(=O)N2CCOCC2)N=C(c2ccc(OCCCO)cc2)O[C@H]1c1ccccc1 | 1.65 | 0.126 | 0.417 | 0.12 (inactive) | 1.05 | 0.488 | -0.433 | 0.0033 | -0.158 | 0.456
34 | COC(=O)[C@@]1(Cc2ccc(F)cc2)[C@H]2c3cc(C(=O)N4CCCC4)n(CCF)c3C[C@H]2CN1C(=O)c1ccccc1 | 1.62 | 1.98 | 1.02 | -1.72 (inactive) | 0.876 | 0.306 | -0.0069 | 0.418 | 0.555 | 1.03
